# Compound activity: PubChem, National Center for Advancing Translational Sciences (NCATS)
# SARS PLpro yeast – qHTS of Yeast-based Assay for SARS-CoV PLP; Potency, µM (doses to about 32.9 µM), for inactives: at the highest dose activity, positive = growth rescue, hits mostly activators; hit rate 0.19% among 330,000; S. cerevisiae expressing SARS-CoV PLpro, growth rescue; also: potency is read from the fitted curve at half-maximal effect; 0% is about no effect; nearly all actives have a fitted effect of over 55% in size
# NS1 function inh – qHTS Assay for Inhibitors of Influenza NS1 Protein Function; Potency, µM (top dose mostly 46.1 µM), without a hit: at the top dose activity, positive = more growth; hit rate 0.4% among 270,000; also: potency is read from the fitted curve at half-maximal effect; actives are rising curves; nearly all actives have a fitted effect of over 50% in size
#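 A cell-based growth assay was used: compounds that relieve NS1-induced slow growth of budding yeast raise OD600. Assay medium was yeast nitrogen base with ammonium sulphate and -URA supplement, pH 6.0, with 2% galactose.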
# Shiga inhibitor – A qHTS for Small Molecule Inhibitors of Shiga Toxin; Vero cells, Shiga toxin protein synthesis inhibition reporter; inhibition, % at 38.7 µM; hit rate 9.2% among 290,000; AID 2315, 2010; in the data active = inhibition mostly above about 28%, no sharp cut-off; inactive = mostly below about 43%; also: 0% is about no effect
# Pf growth 48h – Primary qHTS for delayed death inhibitors of the malarial parasite plastid, 48 hour incubation; P. falciparum luciferase growth in erythrocytes, 48 h; Potency, µM (titrated, usually from 28.7 µM), without a hit: at the top dose activity change, negative = inhibition, hits mostly inhibitors; hit rate 5.9% among 310,000; AID 504832, 2011; active = well fitted inhibition curve with a large enough effect; inconclusive = small, poorly fitted or top-dose-only effect, or another doubt; inactive = no such curve, though single readings can be large or run the other way; also: potency is read from the fitted curve at half-maximal effect; % is scaled to controls: 0 for no effect and ±100 for the full control effect
#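 Growth was read as firefly luciferase luminescence after a 48 h, 37 C, 5% CO2 exposure of compounds to reporter-bearing P. falciparum cultures (0.1% parasitemia, 2% hematocrit final) in Albumax-supplemented RPMI 1640.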
# CHX counter – Cycloheximide Counterscreen for Small Molecule Inhibitors of Shiga Toxin; cell reporter, cycloheximide protein synthesis inhibition counterscreen; max response, %; hit rate 12% among 300,000; AID 2314, 2010; in the data active = max response mostly above about 13%, no sharp cut-off; inactive = mostly below about 14%; also: read at 38.3 µM for the half of the compounds with a filed dose; 0% is about no effect
# Pf growth 96h – Primary qHTS for delayed death inhibitors of the malarial parasite plastid, 96 hour incubation | P. falciparum luciferase reporter growth, 96 h | Potency, µM (doses to about 28.7 µM), inactives show top-dose activity change, negative = inhibition, hits mostly inhibitors | hit rate 6.9% among 320,000; active = well fitted inhibition curve with a large enough effect; inconclusive = small, poorly fitted or top-dose-only effect, or another doubt; inactive = no such curve, though single readings can be large or run the other way; also: potency is read from the fitted curve at half-maximal effect; % is scaled to controls: 0 for no effect and ±100 for the full control effect
#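 Plates of compound plus infected erythrocytes (2% hematocrit, 0.05% parasitemia final) incubate 96 hours, 37 C, 5% CO2. Detection reagent added; reduced luminescence from the parasites' luciferase reporter flags inhibition.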
# The depositor's hits bear a star; ? = inconclusive; / = no result given; [ ] = remark or other dose. The list is not random: actives were taken first. Their share in the collection is about 21%. Unless noted, calls follow the shape of the full dose curve.
SMILES,SARS PLpro yeast,NS1 function inh,Shiga inhibitor,Pf growth 48h,CHX counter,Pf growth 96h
CCCOc1ccc(NC(=O)CC2C(=O)N(C)C(=S)N2Cc2cccs2)cc1 (stereo unspecified),-39%,-7%,8,12µM*,7,?
COC(=O)c1ccccc1NC(=O)Nc1ncccc1C,0%,5%,-14,15%,-3,20%
O=C(COC(=O)COc1ccc(Cl)cc1Cl)NC1CCCCCC1,-11%,/,/,3%,/,?
O=C(NC12CC3CC(CC(C3)C1)C2)N1CCN(c2ncccn2)CC1,0%,-3%,13,-15%,-2,?
CCCOC(=O)c1c(NC(=O)/C=C/c2cnn(C)c2C)sc(C(=O)OC)c1C,0%,-5%,-4,?,-2,100%
COc1ccc(OCCNS(=O)(=O)c2ccccc2)cc1,3%,-3%,-17,0%,1,69%
O=C(CCc1ccccc1)NCc1ccncc1,-2%,9%,-5,10%,-2,3.7µM*
O=C(NCc1ccco1)C12CN(Cc3ccccc3)CC1C(c1cccc([N+](=O)[O-])c1)=NO2 (stereo unspecified),-11%,5%,-10,?,-5,?
CCCn1cnc2cc(NCc3cccc(OC)c3)ccc21,-9%,-14%,35*,?,24*,/
Cc1cc(NC(=O)COC(=O)CCNS(=O)(=O)c2ccccc2)n(-c2ccccc2)n1,-2%,/,/,-11%,/,23%
O=C(N/N=C/c1cccs1)C(=O)N1CCCC1,0%,4%,48,19%,28*,-29%
Cc1nc(/C(N)=N/OC(=O)c2c(-c3ccccc3Cl)noc2C)cs1,-18%,-3%,-5,?,2,10µM*
CCCN1C(=O)/C(=C/c2c(NCCCOCC)nc3c(C)cccn3c2=O)SC1=S,1%,3%,4,?,10,0%
CCOc1ccc(N(CC(=O)N/N=C/c2ccc(OC(C)C)cc2)S(C)(=O)=O)cc1,14%,-10%,12,10%,8,7%
C=CC[n+]1c(C)csc1Nc1ccc(C)cc1,3%,/,37,20%,24*,26%
COc1ccc(CNC(=O)COC(=O)c2cc(S(=O)(=O)N3CCOCC3)ccc2O)cc1OC,6%,/,/,/,/,/
COc1ccc(-c2cnnc(N/N=C/c3ccc(C)o3)n2)cc1,0%,2%,-8,?,-2,4.1µM*
Fc1ccc(NC(=S)Nc2nccs2)cc1,-8%,/,75*,13µM*,50*,0.29µM*
Cc1cc(NC(=O)CSc2nnc(-c3c[nH]c4ccccc34)n2-c2ccc(F)cc2)no1,0%,2%,8,27%,-3,24%
CCN(C(=O)CN1C(=O)S/C(=C\C=C\c2ccccc2)C1=O)C1CCS(=O)(=O)C1 (stereo unspecified),-3%,6%,-5,7.4µM*,-2,4.1µM*
COC(=O)[C@H]1C[C@H](C(=O)O)[C@@H](C)C1(C)C,-23%,/,/,-22%,/,63%
COCc1c(C(=O)N/N=C/c2c[nH]c3ccccc23)nnn1-c1nonc1N,1%,-19%,30,10%,-3,?
Cc1ccc(NC(=O)c2ccnc(C(C)(C)C)c2)cc1,28%,-8%,71*,40%,16*,69%
O=C(NN=C1CCN(Cc2ccccc2)CC1)c1cc(Br)ccc1O,-9%,/,18,45%,4,1.9µM*
COC(=O)Nc1nc2c(C)cccc2s1,2%,-18%,31,66%,26,/
SMILES,SARS PLpro yeast,NS1 function inh,Shiga inhibitor,Pf growth 48h,CHX counter,Pf growth 96h
Cc1ccsc1/C=N/NC(=O)c1nnn(-c2nonc2N)c1CSc1ccccc1,-10%,3%,-11,29%,-6,32%
CCOc1ccc(CCNC(=O)COC(=O)Cc2ccc(F)cc2)cc1OCC,4%,/,/,?,/,?
COc1cccc(CNC(=O)c2ccc(NC(=O)C3CCCO3)cc2)c1 (stereo unspecified),-2%,-3%,-5,16%,1,74%
CCCOc1ccc(C(=O)NC2CCSc3ccccc32)cc1 (stereo unspecified),-1%,-2%,26,?,16,-16%
O=C(NC1CCCC1)C(=O)N(c1ccccc1F)C(C(=O)NCC1CCCO1)c1cccs1 (stereo unspecified),1%,0%,-8,?,-4,?
COc1ccc(S(=O)(=O)N2CCN(CC(=O)NC3CCCC3)CC2)cc1,14%,-3%,-5,-7%,-2,?
CCOc1ccccc1/C=N/Nc1cc(C)nc2ccc(C)cc12,-1%,-25%,/,-7%,14,?
O=C(O)c1cc(N=Nc2ccc([As](=O)(O)O)cc2)ccc1O,/,-3%,/,/,/,/
Cc1ccccc1OCC(O)Cn1c2ccccc2c2ccccc21 (stereo unspecified),-46%,-94%,-3,8.3µM*,-4,12µM*
Cc1c(N=C2N=C(NC(=O)NC(C)(C)C)c3ccccc32)c(=O)n(-c2ccccc2)n1C,0%,/,-17,13µM*,5,?
CCn1cnc2cc(NCc3cccc(OC)c3O)ccc21,0%,-6%,112*,63%,44*,19%
C#CCOCCOCCOCCNc1nc(N2CCN(C(=O)CCCCCCCCCCNC(=O)[C@H](CCCCN)n3cc(CCCC(=O)O)nn3)CC2)nc(N2CCN(C(=O)CCCCCCCCCCNC(=O)[C@@H]([C@H](C)O)n3cc(C)nn3)CC2)n1,-5%,/,/,5.2µM*,/,5.9µM*
Cc1cccc(C(=O)N2CCC(=O)N([C@H](COCc3ccccc3)Cc3ccccc3)CC2)c1,/,/,-4,/,-2,/
CCOC(=O)c1c(NC(=O)/C=C/C(=O)O)sc(C)c1-c1ccc(C)c(C)c1,-1%,0%,1,9.3µM*,1,17%
Cc1ccsc1C(=O)Nc1ccc(OCc2ccccc2)cc1,-4%,6%,68*,133%,18*,133%
O=C(CCc1ccccc1)NCc1ccc2c(c1)OCO2,-3%,5%,19,18%,14*,-29%
Cc1cc(=O)oc2c3c(cc(OCC(=O)NCc4ccncc4)c12)OC(C)(C)CC3,2%,-13%,-10,?,-2,10µM*
CCc1ccc(/C=C2\SC(=S)N(CCC(=O)NCCCN3CCOCC3)C2=O)cc1,-3%,-2%,46*,5%,45*,?
O=C(Nc1ccc(NC(=O)c2cccs2)cc1)c1ccc2c(c1)OCO2,-2%,-76%,15,25%,-2,42%
COc1ccc(C2=NOC(Cn3nc(C(=O)NCc4cccc(C(F)(F)F)c4)cc3-c3ccccc3)C2)cc1 (stereo unspecified),-2%,/,/,4.7µM*,/,4.7µM*
COc1ccc(NC(=O)NC2CCCCCCC2)cc1,3%,1%,61*,137%,45*,26%
O=C(C[n+]1cn(C(F)F)c2ccccc21)c1ccc(OC(F)F)cc1,-2%,-49%,61*,-5%,29*,27%
